Data on 6 molecules can be found in PubChem BioAssay.

Calls of active or inactive are those of the source.

Test [1] has as its system PRMT1 (protein arginine N-methyltransferase 1). Description: PRMT1 binders on small-molecule microarrays, primary screen, biochemical, small-molecule microarray, 635 nm fluorescence (AID 1088).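 Note: binding of Prmt1 protein to compounds spotted on small-molecule microarray slides.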 The conditions noted are these: small-molecule microarray binding, higher = more signal.
Test [2] is described as follows: yeast growth modulation, basal conditions, primary screen, YJM789 clinical isolate, OD600, 24 h (AID 1089).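 Note: growth of clinical yeast isolate S. cerevisiae YJM 789 seeded 1000 cells per well; test concentration not given here.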 The conditions noted are these: S. cerevisiae YJM789 growth, higher = more signal, called active from +8 up or from −8 down.
Test [3] in a line: fission yeast growth modulation, primary screen, strain 972, OD600, 24 h, no modulator (AID 1090).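 Note: basal condition with compound alone and no growth modifier present; test concentration not given here.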 The conditions noted are these: S. pombe 972 growth, higher = more signal, called active from +8 up or from −8 down.
A short description of test [4]: S. cerevisiae growth modulation with rapamycin, primary screen, strain BY4716, OD600, 96 h (AID 1091). Note: test concentration not given here. The conditions noted are these: higher = more signal, called active from +8 up or from −8 down.
In test [5] the target is Torsin-1A-interacting protein 2 (Homo sapiens) (UniProt Q8NFQ8). Description: LULL1 binders on small-molecule microarray, primary screen, cell lysate, human LULL1 lysate, 635/667 nm fluorescence (AID 1092).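 Note: probe is lysate of COS7 cells overexpressing human LULL1; score merges per-feature 667 nm fluorescence with signal-to-noise.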 The conditions noted are these: hLULL1 lysate binding, 635 nm fluorescence, higher = more signal.
Test [6] in a line: E. coli growth modulation, two-sided OD650, primary screen, E. coli filamentation project, strain DRC41, 24 h (AID 1093).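 Note: MC1000 strain lacking acrAB efflux and sulA so SOS filamentation is blocked; test concentration not given here.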 The conditions noted are these: OD650, 24 h, higher = more signal, called active from +8 up or from −8 down.
Test [7] in a line: small-molecule microarray binders of probe aLefty2, primary screen, biochemical, biotinylated probe, 635/667 nm fluorescence (AID 1094).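 Note: score merges spot fluorescence near 667 nm with spot signal-to-noise ratio.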 The conditions noted are these: higher = more signal.
Test [8] concerns Noggin (protein binding on small-molecule microarray). Description: Noggin binders on small-molecule microarray, primary screen, biochemical, 635/667 nm fluorescence (AID 1095).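 Note: score merges 667 nm feature fluorescence with signal to noise over triplicate slides.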 The conditions noted are these: 635 nm fluorescence, higher = more signal.
Test [9] concerns the target Neurogenic locus notch homolog protein 3 (Homo sapiens) (UniProt Q9UM47). Description: NOTCH3 binders on small-molecule microarray, primary screen, biochemical, 635/667 nm fluorescence (AID 1096). The conditions noted are these: NOTCH3 binding, 635 nm fluorescence, higher = more signal.
Test [10] is described as follows: small-molecule microarray binders of probe aEGFR, primary screen, biochemical, biotinylated probe, 635/667 nm fluorescence (AID 1097).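 Note: probe is a biotinylated anti-EGFR antibody binding compounds printed on slides; score combines fluorescence near 667 nm and signal to noise of each spot.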 The conditions noted are these: higher = more signal.
The subject of test [11] is Plasmodium falciparum Sir2 (PF13_0152, Sir2A). The test is described as follows: pfSir2 binders on small-molecule microarrays, primary screen, biochemical, small-molecule microarray, 635 nm fluorescence (AID 1098).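 Note: score merges spot fluorescence intensity with its signal-to-noise ratio.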 The conditions noted are these: small-molecule microarray binding, fluorescence 635 nm; higher = more signal.
Test [12] can be described thus: small-molecule microarray binders of probe aDKK1, primary screen, biochemical, biotinylated probe, 635/667 nm fluorescence (AID 1099).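 Note: score merges 667nm spot fluorescence with signal to noise across triplicate slides; reference of the scale not given here.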 The conditions noted are these: higher = more signal.
The nature of test [13]: small-molecule microarray binders of probe aCHRDL2, primary screen, biochemical, biotinylated probe, 635/667 nm fluorescence (AID 1100). The conditions noted are these: higher = more signal.
A short description of test [14]: splicing luciferase reporter signal modulators, primary screen, spliceosome inhibition project, cell-based, HEK293, splice +/- reporter (AID 1101).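 Note: HEK293 cells carrying a splicing-competent luciferase reporter gene; test concentration not given here.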 The conditions noted are these: luminescence, 24 h, higher = more signal, called active from +8 up or from −8 down. (Reporter assays use an easily measured gene product as a stand-in for the process of interest.)
Test [15] addresses Fibroblast growth factor 10 (Homo sapiens) (UniProt O15520). The test is described as follows: FGF10 binders on small-molecule microarrays, primary screen, biochemical, small-molecule microarray, 635 nm fluorescence (AID 1102). The conditions noted are these: FGF10 binding, fluorescence 635 nm, higher = more signal.
The test system of test [16] is glycogen synthase kinase-3 (GSK3A per assay name; protocol says GSK3B). The test is described as follows: GSK3 binders on small-molecule microarrays, primary screen, biochemical, small-molecule microarray, 635 nm fluorescence, GSK3A (AID 1103). Note: the record names both GSK3A and GSK3B. The conditions noted are these: small-molecule microarray binding, fluorescence 635 nm; higher = more signal.
Test [17] has as its target Epidermal growth factor receptor (Homo sapiens) (UniProt P00533). The test is described as follows: EGFR binders on small-molecule microarrays, primary screen, biochemical, small-molecule microarray, 635 nm fluorescence (AID 1104).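 Note: score merges 667 nm emission intensity with spot signal to noise over triplicate slides.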 The conditions noted are these: EGFR binding, higher = more signal.
The target of test [18] is Follistatin-related protein 3 (Homo sapiens) (UniProt O95633). The test is described as follows: FSTL3 binders on small-molecule microarrays, primary screen, biochemical, small-molecule microarray, 635 nm fluorescence (AID 1105).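 Note: score merges emission near 667 nm and signal to noise per printed spot across three slides.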 The conditions noted are these: FSTL3 binding, higher = more signal.
Test [19] concerns the target Dickkopf-related protein 1 (Homo sapiens) (UniProt O94907). The test is described as follows: DKK1 binders on small-molecule microarrays, primary screen, biochemical, small-molecule microarray, 635 nm fluorescence scan (AID 1106).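 Note: score merges emission near 667 nm with signal to noise over three replicate slides.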 The conditions noted are these: DKK1 binding, higher = more signal.
Test [20] concerns Inhibin beta A chain (activin A). The test is described as follows: INHBA (activin A) binders on microarrays, primary screen, biochemical, small-molecule microarray, 635 nm fluorescence scan (AID 1107).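 Note: mouse activin A protein probed at 4.33 µg/mL on printed slides; score merges bound-protein fluorescence near 667 nm with spot signal-to-noise.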 The conditions noted are these: small-molecule microarray binding, higher = more signal.

Chain of Neurogenic locus notch homolog protein 3 (Homo sapiens) (Q9UM47 whole entry, looked up): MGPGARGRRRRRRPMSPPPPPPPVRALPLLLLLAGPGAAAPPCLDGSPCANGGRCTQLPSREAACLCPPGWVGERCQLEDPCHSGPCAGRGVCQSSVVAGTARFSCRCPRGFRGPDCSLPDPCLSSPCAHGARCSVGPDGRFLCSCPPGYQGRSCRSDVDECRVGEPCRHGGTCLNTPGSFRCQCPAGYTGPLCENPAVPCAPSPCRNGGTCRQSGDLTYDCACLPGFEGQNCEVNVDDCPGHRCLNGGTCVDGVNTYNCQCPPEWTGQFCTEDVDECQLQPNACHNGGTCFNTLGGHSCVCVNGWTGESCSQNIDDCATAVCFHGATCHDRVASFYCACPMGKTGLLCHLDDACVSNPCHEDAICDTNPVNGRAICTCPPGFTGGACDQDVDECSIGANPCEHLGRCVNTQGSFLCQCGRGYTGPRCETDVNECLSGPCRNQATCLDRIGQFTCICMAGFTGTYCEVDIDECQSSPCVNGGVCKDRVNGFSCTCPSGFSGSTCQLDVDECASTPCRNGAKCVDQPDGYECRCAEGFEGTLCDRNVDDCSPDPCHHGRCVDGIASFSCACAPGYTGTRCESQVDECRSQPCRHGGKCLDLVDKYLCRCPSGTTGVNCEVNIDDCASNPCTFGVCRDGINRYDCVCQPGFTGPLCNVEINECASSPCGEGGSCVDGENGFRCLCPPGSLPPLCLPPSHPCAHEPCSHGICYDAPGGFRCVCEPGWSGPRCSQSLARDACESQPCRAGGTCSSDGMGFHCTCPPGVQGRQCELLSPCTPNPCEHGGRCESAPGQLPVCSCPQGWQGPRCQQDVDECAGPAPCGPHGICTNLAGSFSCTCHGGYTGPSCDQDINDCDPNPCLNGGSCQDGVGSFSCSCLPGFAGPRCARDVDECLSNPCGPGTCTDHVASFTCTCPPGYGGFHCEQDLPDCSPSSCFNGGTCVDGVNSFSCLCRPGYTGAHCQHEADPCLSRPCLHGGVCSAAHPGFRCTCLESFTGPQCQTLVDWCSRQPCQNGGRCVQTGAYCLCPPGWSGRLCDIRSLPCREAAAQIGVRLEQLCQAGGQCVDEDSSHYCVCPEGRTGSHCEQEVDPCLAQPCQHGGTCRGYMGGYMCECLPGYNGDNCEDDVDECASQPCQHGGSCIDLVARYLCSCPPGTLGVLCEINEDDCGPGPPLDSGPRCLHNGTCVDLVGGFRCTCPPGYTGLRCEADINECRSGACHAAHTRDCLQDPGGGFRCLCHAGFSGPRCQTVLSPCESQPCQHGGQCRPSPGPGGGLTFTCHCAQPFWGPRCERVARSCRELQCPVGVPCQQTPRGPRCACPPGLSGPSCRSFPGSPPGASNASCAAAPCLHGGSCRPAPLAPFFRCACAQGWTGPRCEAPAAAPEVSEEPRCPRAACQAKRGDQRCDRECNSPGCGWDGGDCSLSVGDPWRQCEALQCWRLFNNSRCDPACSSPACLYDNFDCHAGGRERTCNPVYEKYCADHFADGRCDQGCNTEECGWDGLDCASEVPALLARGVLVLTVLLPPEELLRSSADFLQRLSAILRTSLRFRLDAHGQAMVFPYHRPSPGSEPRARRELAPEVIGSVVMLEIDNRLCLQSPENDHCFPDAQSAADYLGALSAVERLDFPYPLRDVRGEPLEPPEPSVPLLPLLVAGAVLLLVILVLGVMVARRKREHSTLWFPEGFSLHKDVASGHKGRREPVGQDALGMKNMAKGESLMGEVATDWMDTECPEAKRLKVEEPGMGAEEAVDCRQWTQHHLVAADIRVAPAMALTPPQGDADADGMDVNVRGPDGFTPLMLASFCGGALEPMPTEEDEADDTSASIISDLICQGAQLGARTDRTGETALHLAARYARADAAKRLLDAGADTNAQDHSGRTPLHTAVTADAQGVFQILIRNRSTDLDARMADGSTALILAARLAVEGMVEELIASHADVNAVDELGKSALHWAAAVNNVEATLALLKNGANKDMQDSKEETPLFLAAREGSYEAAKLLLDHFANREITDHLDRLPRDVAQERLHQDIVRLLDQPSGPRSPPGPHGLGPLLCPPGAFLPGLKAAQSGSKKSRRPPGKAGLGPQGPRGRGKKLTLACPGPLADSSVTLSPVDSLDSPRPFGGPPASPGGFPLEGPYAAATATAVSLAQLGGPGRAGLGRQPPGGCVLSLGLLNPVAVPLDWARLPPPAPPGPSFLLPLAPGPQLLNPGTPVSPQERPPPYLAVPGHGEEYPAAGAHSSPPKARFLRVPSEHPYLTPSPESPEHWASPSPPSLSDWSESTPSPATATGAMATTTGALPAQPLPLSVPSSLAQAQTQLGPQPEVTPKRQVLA
Chain of Epidermal growth factor receptor (Homo sapiens) (P00533 whole entry, looked up): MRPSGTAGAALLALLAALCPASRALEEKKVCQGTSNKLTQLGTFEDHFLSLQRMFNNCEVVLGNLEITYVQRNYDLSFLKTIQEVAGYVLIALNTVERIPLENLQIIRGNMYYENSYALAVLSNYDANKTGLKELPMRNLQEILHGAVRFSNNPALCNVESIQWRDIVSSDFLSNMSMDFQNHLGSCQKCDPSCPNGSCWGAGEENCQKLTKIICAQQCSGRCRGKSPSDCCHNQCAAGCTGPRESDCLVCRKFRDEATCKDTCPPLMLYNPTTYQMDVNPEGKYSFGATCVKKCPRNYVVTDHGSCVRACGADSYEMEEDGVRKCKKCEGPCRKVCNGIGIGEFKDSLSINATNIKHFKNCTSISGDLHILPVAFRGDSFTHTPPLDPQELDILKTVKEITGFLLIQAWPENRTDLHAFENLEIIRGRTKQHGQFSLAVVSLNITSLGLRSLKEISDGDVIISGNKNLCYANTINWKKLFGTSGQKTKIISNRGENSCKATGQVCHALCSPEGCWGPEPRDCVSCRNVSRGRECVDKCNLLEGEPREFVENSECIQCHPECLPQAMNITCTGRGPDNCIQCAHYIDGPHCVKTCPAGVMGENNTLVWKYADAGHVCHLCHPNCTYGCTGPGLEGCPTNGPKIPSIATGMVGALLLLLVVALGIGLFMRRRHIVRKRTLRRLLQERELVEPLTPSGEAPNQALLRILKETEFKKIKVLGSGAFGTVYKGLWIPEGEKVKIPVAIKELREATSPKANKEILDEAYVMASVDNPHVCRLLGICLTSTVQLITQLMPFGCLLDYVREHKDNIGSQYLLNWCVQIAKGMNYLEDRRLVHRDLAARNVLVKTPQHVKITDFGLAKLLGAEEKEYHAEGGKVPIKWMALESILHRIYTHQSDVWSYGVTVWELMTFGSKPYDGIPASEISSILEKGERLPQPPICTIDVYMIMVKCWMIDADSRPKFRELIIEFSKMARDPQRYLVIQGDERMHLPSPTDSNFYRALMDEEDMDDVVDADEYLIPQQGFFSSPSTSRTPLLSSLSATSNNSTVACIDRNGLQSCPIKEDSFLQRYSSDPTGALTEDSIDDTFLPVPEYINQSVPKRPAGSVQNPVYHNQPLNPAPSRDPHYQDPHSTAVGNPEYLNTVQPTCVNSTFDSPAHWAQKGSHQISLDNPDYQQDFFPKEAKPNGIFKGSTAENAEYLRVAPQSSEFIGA
Chain of Follistatin-related protein 3 (Homo sapiens) (O95633 whole entry, looked up): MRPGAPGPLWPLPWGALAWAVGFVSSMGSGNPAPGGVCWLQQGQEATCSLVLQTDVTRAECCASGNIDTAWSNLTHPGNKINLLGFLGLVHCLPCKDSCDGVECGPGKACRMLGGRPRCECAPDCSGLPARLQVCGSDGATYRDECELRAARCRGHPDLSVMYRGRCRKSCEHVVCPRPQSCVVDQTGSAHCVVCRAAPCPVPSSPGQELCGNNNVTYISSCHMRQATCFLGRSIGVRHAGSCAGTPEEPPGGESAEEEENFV
Chain of Torsin-1A-interacting protein 2 (Homo sapiens) (Q8NFQ8 whole entry, looked up): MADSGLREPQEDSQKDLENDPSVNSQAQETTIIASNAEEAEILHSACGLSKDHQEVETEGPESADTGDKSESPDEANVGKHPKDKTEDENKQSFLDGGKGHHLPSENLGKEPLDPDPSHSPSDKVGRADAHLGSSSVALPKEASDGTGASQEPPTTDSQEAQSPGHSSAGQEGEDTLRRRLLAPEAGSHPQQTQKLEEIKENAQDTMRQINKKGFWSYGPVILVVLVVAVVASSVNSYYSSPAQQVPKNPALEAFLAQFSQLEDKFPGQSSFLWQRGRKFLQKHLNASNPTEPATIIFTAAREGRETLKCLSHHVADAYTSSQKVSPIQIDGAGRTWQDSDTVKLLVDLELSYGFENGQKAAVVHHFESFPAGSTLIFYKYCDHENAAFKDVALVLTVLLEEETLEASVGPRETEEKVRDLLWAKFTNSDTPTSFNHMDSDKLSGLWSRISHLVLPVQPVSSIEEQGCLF
Chain of Fibroblast growth factor 10 (Homo sapiens) (O15520 whole entry, looked up): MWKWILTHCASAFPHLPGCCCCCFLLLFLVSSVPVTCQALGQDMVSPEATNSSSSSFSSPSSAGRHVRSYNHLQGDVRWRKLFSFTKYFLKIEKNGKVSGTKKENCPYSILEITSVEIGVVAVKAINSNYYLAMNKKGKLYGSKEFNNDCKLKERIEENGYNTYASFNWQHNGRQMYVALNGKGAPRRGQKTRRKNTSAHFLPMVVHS
Chain of Dickkopf-related protein 1 (Homo sapiens) (O94907 whole entry, looked up): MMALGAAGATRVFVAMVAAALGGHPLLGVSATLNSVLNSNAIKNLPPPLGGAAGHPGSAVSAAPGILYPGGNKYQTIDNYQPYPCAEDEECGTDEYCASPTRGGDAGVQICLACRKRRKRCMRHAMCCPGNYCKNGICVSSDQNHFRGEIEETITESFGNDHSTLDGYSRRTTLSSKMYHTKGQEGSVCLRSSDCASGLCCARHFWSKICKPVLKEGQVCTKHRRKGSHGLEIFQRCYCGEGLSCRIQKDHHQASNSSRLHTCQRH

For `CCCCO[C@H]1C[C@H]2C(Br)=C[C@@]1(CO)C(=O)[C@]21CO1`, the composite z-score in test [1] is 0.638; in test [5] it was -0.0735; in test [7], -0.341; in test [8] it was 0.648; in test [9], 0.237; in test [10], -0.109. Further, the composite z-score in test [11] is -0.145; in [12] it was -0.482; in test [13], -1.04; in test [15], 0.136; in [16], -0.243; in test [17], 0.156. The composite z-score was 0.184 in test [18], 0.308 in test [19] and 0.363 in test [20]. Also, the z-score is -1.48 (inactive) in [2]; -2.1 (inactive) in test [3]; -1.29 (inactive) in [4]; 2.62 (inactive) in test [6]; -1.53 (inactive) in test [14].
Take `CO[C@H]1COC(=O)CC=C[C@H](C)[C@@H](OC)COC(=O)CC=C[C@@H]1C`: the composite z-score was 0.656 in test [1]; -0.787 in test [5]; -0.169 in test [7]; 0.764 in test [8]; -0.119 in [9]; -0.0273 in test [10]. Besides, the composite z-score is 0.697 in test [11]; -0.546 in [12]; -1.11 in [13]; 0.597 in test [15]; 0.309 in [16]; 0.751 in [17]. Besides, the values for the composite z-score in test [18], in test [19] and in test [20] were 0.522, 0.991 and 0.716, respectively. Moreover, the z-score in [2] was -0.49 (inactive); in test [3], -1.5 (inactive); in [4], -0.98 (inactive); in test [6], 0.898 (inactive); in test [14], -1.06 (inactive).
Take `O=C(O)[C@@H]1Cc2c([nH]c3ccccc23)[C@@H](c2ccccc2)N1`: the composite z-score in [1] was -0.645; in [5] it was 0.249; in test [7], -0.106; in [8] it was 0.483; in test [9], 0.46; in test [10], -0.046. Also, the composite z-score in test [11] was 0.0269; in [12], -0.317; in test [13] it was -0.58; in [15] it was 0.315; in test [16], 0.61; in [17] it was 0.373. Further, the figures for the composite z-score in [18], in test [19] and in test [20] were 0.518, 0.509 and -0.332, respectively. Also, the z-score was -0.0524 (inactive) in [2]; -0.474 (inactive) in test [3]; -0.731 (inactive) in test [4]; 0.294 (inactive) in [6]; -0.333 (inactive) in test [14].
As to `COC(=O)C[C@H]1O[C@]2(C(=O)N(C)c3ccccc32)[C@@H](C)[C@@H]1[Si](C)(C)c1ccc(OC)cc1`, the composite z-score was 0.53 in [1]; 0.49 in [5]; -0.0667 in [7]; 1.07 in test [8]; 0.622 in test [9]; 0.0104 in test [10]. For the same molecule, the composite z-score in [11] is 0.377; in test [12], -0.198; in test [13], -0.514; in [15], 1.29; in test [16], 0.637; in [17], 0.309. Moreover, the composite z-score is 0.558 in test [18], 0.344 in test [19] and -0.27 in test [20]. In addition, the z-score in [2] is -3.04 (inactive); in test [3], -16.7 (active); in test [4] it was -1.54 (inactive); in [6], 1.67 (inactive); in [14], -1.78 (inactive).
For `COCCOC(=O)N1C(=O)[C@@]2(c3ccccc31)[C@H](C(=O)N1CCc3cc(OC)c(OC)cc3C1)[C@H]1C(=O)O[C@H](c3ccccc3)[C@H](c3ccccc3)N1[C@@H]2c1ccccc1OCCO`, the composite z-score was 1.48 in test [1]; 2.14 in [5]; 0.0261 in test [7]; 1.03 in test [8]; 1.07 in test [9]; -0.0717 in test [10]. For the same molecule, the composite z-score in test [11] stood at 1; in [12] it was 0.401; in test [13], 0.339; in test [15], 0.626; in test [16], 1.28; in test [17] it was 0.329. Also, the composite z-score in test [18] is 0.606; in [19], 0.214; in [20], 0.635. Besides, the z-score was 0.384 (inactive) in [2]; -0.0822 (inactive) in test [3]; 5.51 (inactive) in test [4]; 2.8 (inactive) in test [6]; -0.237 (inactive) in test [14].
For `CO[C@@H]1COC(=O)CC=C[C@@H](C)[C@H](OC)COC(=O)CC=C[C@H]1C`, the composite z-score in test [1] was -0.0399; in test [5], -0.266; in test [7], -0.38; in test [8] it was 1.71; in test [9], -0.801; in test [10], -0.158. For the same molecule, the composite z-score in test [11] is 0.816; in [12] it was -0.628; in test [13], -1.4; in [15], 0.262; in [16], 0.103; in test [17], 0.346. Moreover, the figures for the composite z-score in [18], in test [19] and in test [20] were 0.953, 1.84 and 1.8, respectively. Moreover, the z-score in test [2] was -0.131 (inactive); in test [3], -0.761 (inactive); in [4] it was -0.891 (inactive); in [6], 0.162 (inactive); in [14] it was 0.161 (inactive).
